We go through 32 molecules from PubChem BioAssay (NCATS).

The target of assay [1] is Cytochrome P450 3A7 (Homo sapiens) (UniProt P24462). Nature of the assay: Cytochrome P450 family 3 subfamily A member 7 (CYP3A7) small molecule antagonists: luciferase biochemical qHTS assay (AID 1963596). Note: % is set by controls: 0 for no effect and ±100 for the full control effect; nearly all actives have a fitted effect of over 40% in size. The procedure, abridged: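 Enzyme-substrate mix + cpd (DMSO), 10 min RT; + NADPH regen system, 1 h RT; + luciferin detection reagent, 20 min RT; luminescence read. Proluciferin substrate, P450-Glo format, 1536-well qHTS.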

Assay [2] in a line: Viability qHTS for spleen associated tyrosine kinase inhibitor (SYKi) naive MV4-11 cells (AID 1963823). Note: nearly all actives have a fitted effect of over 40% in size. Note: potency is the fitted concentration of half-maximal effect. The procedure, abridged:
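Seeding of 500 SYKi-naive MV4-11 cells per well onto pre-dispensed compounds preceded a 72 hr incubation at 37 C. Luminescent CellTiter-Glo signal, read after 10 min at room temperature, reflected viable cells.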
A general note: In qHTS, concentration-response curves come from the screen itself.

Assay [3] can be described thus: Viability qHTS for spleen associated tyrosine kinase inhibitor (SYKi) drug resistant MV4-11 cells (AID 1963824). Note: nearly all actives have a fitted effect of over 35% in size. Note: potency is the fitted concentration of half-maximal effect. The procedure, abridged: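 SYK inhibitor-resistant MV4-11 AML cells, 500 per well, added to predispensed compounds and incubated 72 hr at 37 C, 5% CO2. Viability measured by CellTiter-Glo luminescence after 10 min at room temperature.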
The nature of assay [4]: Cellular viability qHTS for adrenocortical cancer (ACC) cell line SW-13 (AID 1963989).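 For activity (max response): cells grown in serum-free medium with ITS supplement; % is set by controls: 0 for no effect and ±100 for the full control effect.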 Note: nearly all actives have a fitted effect of over 65% in size. Note: potency is the fitted concentration of half-maximal effect. The conditions noted are these: SW-13 ACC cells viability, CellTiter-Glo, 48 h; activity (max response): stronger effect = lower value. In short, it runs like this: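 48 h treatment, SW-13 in ITS/DMEM serum-free; doses up to 46 uM; readout CellTiter-Glo luminescence; curve fit four-parameter logistic.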

Assay [5] is described as follows: Cellular viability qHTS for adrenocortical cancer (ACC) cell line NCI-H295R (AID 1963990). Note: nearly all actives have a fitted effect of over 60% in size. Note: potency is the fitted concentration of half-maximal effect. In short, it runs like this:
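Compound titrations (up to 46 uM final) are applied to NCI-H295R cultures for 48 h at 37C. Viable cell number is estimated by CellTiter-Glo signal, normalised to DMSO and doxorubicin controls.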

Values joined by “and” are separate entries in the source; they are usually repeats but may differ in a detail not shown here. Equal entries are not always repeated. Records with an inconclusive call do not appear. Values without a mark were called inactive. Active and inactive are the calls of the source. Calls come from the whole dose curve; as a rule, active = well fitted curve in the direction sought with a large enough effect; inconclusive = small, poorly fitted or top-dose-only effect, or another doubt; inactive = no such curve, though single readings can be large; an effect the other way counts as inactive or inconclusive.

Sequence of Cytochrome P450 3A7 (Homo sapiens) (P24462 whole entry, looked up): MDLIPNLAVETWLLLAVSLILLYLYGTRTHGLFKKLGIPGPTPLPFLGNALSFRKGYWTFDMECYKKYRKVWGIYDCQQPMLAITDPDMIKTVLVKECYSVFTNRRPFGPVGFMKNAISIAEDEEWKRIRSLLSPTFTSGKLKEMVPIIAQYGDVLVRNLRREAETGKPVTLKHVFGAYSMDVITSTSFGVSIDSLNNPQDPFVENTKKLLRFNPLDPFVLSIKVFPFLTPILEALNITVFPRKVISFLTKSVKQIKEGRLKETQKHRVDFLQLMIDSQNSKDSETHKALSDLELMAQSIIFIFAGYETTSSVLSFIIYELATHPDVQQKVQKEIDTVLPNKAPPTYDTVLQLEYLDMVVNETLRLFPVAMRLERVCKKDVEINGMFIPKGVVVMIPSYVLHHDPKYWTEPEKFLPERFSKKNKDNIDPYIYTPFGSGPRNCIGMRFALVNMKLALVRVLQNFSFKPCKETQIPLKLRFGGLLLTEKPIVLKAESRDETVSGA

As for `CN1CC(=O)NC1=N`, the Potency result in assay [1], in assay [2], in assay [3] and in assay [5] was “inactive” in each case. Further, the activity (max response) in assay [4] was 5.44%.

Regarding `O=c1[nH]c(=O)c2ccccc2o1`, the Potency result in assay [1], in assay [2], in assay [3] and in assay [5] was “inactive” each time. Further, the activity (max response) in assay [4] is 6.04%.

For the molecule `COCCOCC(OC)OC`, the Potency entry in assay [1], in assay [2], in assay [3] and in assay [5] was “inactive” in each case. Besides, in assay [4], the activity (max response) is 10.1%.

Turning to `CCCN(CCC)S(=O)(=O)c1ccc(C(=O)O)cc1`, the Potency result in assay [1], in assay [2], in assay [3] and in assay [5] was “inactive” throughout. The activity (max response) in assay [4] is 9.34%.

As to `O=C(N[C@H]1CCC[C@H](CO)C1)C1CCN(c2nc3cc(Cl)c(-c4ccc(Cl)cc4)cc3o2)CC1`, in assay [1], the Potency entry was “inactive”. Moreover, the Potency was 16.6 µM (active) in assay [2], 16.6 µM (active) in assay [3] and 12.6 µM (active) in assay [5]. Besides, the activity (max response) in assay [4] is -10.9%.

As to `CO[C@]1(NC(=O)CSC(F)F)C(=O)N2C(C(=O)O)=C(CSc3nnnn3CCO)CO[C@H]21`, the Potency entry in assay [1], in assay [2] and in assay [5] was “inactive” each time. Besides, the Potency in assay [3] is 5.8 µM (active). Moreover, the activity (max response) in assay [4] is -9.56%.

`C[C@H]1C[C@H](O)c2ccsc2S1(=O)=O`: the Potency result in assay [1], in assay [2], in assay [3] and in assay [5] was “inactive” throughout. Further, the activity (max response) in assay [4] was 10.4%.

With `COc1cc2[nH]c(=O)[nH]c(=O)c2cc1OC`, the Potency entry in assay [1], in assay [2], in assay [3] and in assay [5] was “inactive” in each case. Besides, the activity (max response) in assay [4] is 11.4%.

For the molecule `COC(=O)Nc1nc2ccc(C(=O)C3CC3)cc2[nH]1`, the Potency result in assay [1] is “inactive”. The Potency in assay [2] was 1.06 µM (active); in assay [3] it was 0.75 µM (active); in assay [4], 0.731 µM (active); in assay [5], 0.461 µM (active).

As for `CC1CCN(CCCC(=O)c2ccc(F)cc2)CC1`, the Potency entry in assay [1], in assay [2], in assay [3] and in assay [5] was “inactive” throughout. In addition, the activity (max response) in assay [4] was -0.695%.

As to `CCN1CCN(C(=O)N[C@@H](C(=O)N[C@@H]2C(=O)N3C(C(=O)O)=C(CSc4nnnn4C)CS[C@H]23)c2ccc(O)cc2)C(=O)C1=O`, the Potency entry in assay [1], in assay [2], in assay [3] and in assay [5] was “inactive” each time. Also, the activity (max response) in assay [4] was 5.63% and -4.45%.

For `CN(C(=O)C(Cl)Cl)c1ccc(OC(=O)c2ccco2)cc1`, the Potency entry in assay [1], in assay [2], in assay [3] and in assay [5] was “inactive” in each case. In addition, the activity (max response) in assay [4] is -5.24%.

Turning to `CCOC(=O)CN1CCCC1=O`, the Potency entry in assay [1], in assay [2], in assay [3] and in assay [5] was “inactive” in each case. For the same molecule, the activity (max response) in assay [4] was 4.08%.

Turning to `CCOC(=O)C(=O)c1csc(NC=O)n1`, the Potency result in assay [1], in assay [2], in assay [3] and in assay [5] was “inactive” throughout. Further, the activity (max response) in assay [4] was 8.44%.

Take `CCCC(=O)Nc1ccc(OCC(O)CNC(C)C)c(C(C)=O)c1` (stereo not given): the Potency entry in assay [1], in assay [2], in assay [3] and in assay [5] was “inactive” throughout. The activity (max response) in assay [4] is 0.0374%.

As for `CC(C)(C)C(=O)NCCCC(=O)O`, the Potency entry in assay [1], in assay [2], in assay [3] and in assay [5] was “inactive” in each case. For the same molecule, in assay [4], the activity (max response) was 7.9%.

With `O=c1cc[nH]c(=O)[nH]1`, the Potency result in assay [1], in assay [2], in assay [3] and in assay [5] was “inactive” in each case. In addition, the activity (max response) in assay [4] is 7.94%.

`COC(=O)c1ccc(O)cc1`: the Potency entry in assay [1], in assay [2], in assay [3] and in assay [5] was “inactive” in each case. Moreover, the activity (max response) in assay [4] was 11.5%.

`O=C(Oc1ccccc1)c1ccccc1O`: the Potency result in assay [1], in assay [2], in assay [3] and in assay [5] was “inactive” each time. Further, the activity (max response) in assay [4] is 1.95%.

As to `CCCCCCCCCCCCCCCCCCN(C)C`, the Potency entry in assay [1], in assay [2], in assay [3] and in assay [5] was “inactive” in each case. Besides, the activity (max response) in assay [4] is -1.14%.

For the molecule `CCCCOCCOC(=O)c1cccnc1`, the Potency result in assay [1], in assay [2], in assay [3] and in assay [5] was “inactive” each time. Besides, the activity (max response) in assay [4] was -1.25%.

On to `C[C@H](N)[C@H](O)c1cccc(O)c1`, for which the Potency result in assay [1], in assay [2], in assay [3] and in assay [5] was “inactive” throughout. In assay [4], the activity (max response) was 0.409%.

As for `Cn1c(=O)c2[nH]c(Br)nc2n(C)c1=O`, the Potency result in assay [1], in assay [2], in assay [3] and in assay [5] was “inactive” each time. Besides, the activity (max response) in assay [4] was -1.12%.

Consider `Nc1ccc(C(=O)O)cc1`, for which the Potency entry in assay [1], in assay [2], in assay [3] and in assay [5] was “inactive” each time. The activity (max response) in assay [4] was 6.83%.

`Cc1ccc(C(=O)c2ccc(CC(=O)O)n2C)cc1`: the Potency entry in assay [1], in assay [2], in assay [3] and in assay [5] was “inactive” throughout. Besides, the activity (max response) in assay [4] was 4.18%.

Turning to `O[C@@H]1CO[C@H]2[C@@H]1OC[C@@H]2O`, the Potency entry in assay [1], in assay [2], in assay [3] and in assay [5] was “inactive” each time. For the same molecule, the activity (max response) in assay [4] is -0.327%.

For `C[C@@H](O)[C@H]1C(=O)N2C(C(=O)O)=C(S[C@@H]3CN[C@H](C(=O)N(C)C)C3)[C@H](C)[C@H]12`, the Potency entry in assay [1], in assay [2], in assay [3] and in assay [5] was “inactive” in each case. Also, the activity (max response) in assay [4] was 7.3% and 9.96%.

With `OCc1ccccn1`, the Potency entry in assay [1], in assay [2], in assay [3] and in assay [5] was “inactive” throughout. In addition, the activity (max response) in assay [4] is -4.99%.

In the case of `COC(=O)c1cc(Cl)c(NC(C)=O)cc1OC`, the Potency entry in assay [1], in assay [2], in assay [3] and in assay [5] was “inactive” each time. Besides, in assay [4], the activity (max response) was 11.7%.

Take `NS(=O)(=O)c1ccc(NC(=O)CCC(=O)O)cc1`: the Potency entry in assay [1], in assay [2], in assay [3] and in assay [5] was “inactive” in each case. Moreover, in assay [4], the activity (max response) was 4.28%.

As to `CCCCCCCC(=O)[O-].CCCCCCCC(=O)[O-].[Zn+2]`, the Potency entry in assay [1], in assay [2], in assay [3] and in assay [5] was “inactive” in each case. Further, in assay [4], the activity (max response) is 2.96%.

For `CC1(C)OC(=O)Nc2ccc(Br)cc21`, the Potency entry in assay [1], in assay [2], in assay [3] and in assay [5] was “inactive” in each case. In addition, in assay [4], the activity (max response) is 14.6%.
